From PubChem
An excerpt weighted towards active compounds, which were near 21% of everything screened.
TDP1 cell CPT = DT40-hTDP1 cell growth loss with CPT | Potency, µM (doses to about 46.2 µM), for the others: top-dose activity change, negative = growth inhibition, usual class: inhibitors | 12% of 420,000 active | chicken DT40 Tdp1-/-;hTDP1 cells + 20 nM CPT, ATP luminescence, 48 h; also: potency is read from the fitted curve at half-maximal effect; % is scaled to controls: 0 for no effect and ±100 for the full control effect; nearly all actives have a fitted effect of over 55% in size
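Chicken DT40 Tdp1-/- cells stably complemented with human TDP1 were seeded at 400 cells/well in medium containing 20 nM camptothecin, exposed to pin-transferred compounds, and grown at 37 °C for at least 48 hr. Viability was read as ATP luminescence.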
TDP1 cell noCPT = qHTS for Inhibitors of human tyrosyl-DNA phosphodiesterase 1 (TDP1): qHTS in cells in absence of CPT; DT40 Tdp1-/- hTDP1 cells, no CPT, ATP luminescence, 48 h; Potency, µM (top dose mostly 46.2 µM), inactives show top-dose activity change, negative = growth inhibition, most hits filed as inhibitors; 15% of 420,000 active; also: potency is read from the fitted curve at half-maximal effect; % is scaled to controls: 0 for no effect and ±100 for the full control effect; nearly all actives have a fitted effect of over 55% in size
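Chicken DT40 Tdp1-/- cells stably complemented with human TDP1 were seeded at 400 cells/well with DMSO in place of 20 nM camptothecin. After compound pinning, cells grew at least 48 hr at 37 °C; viability read by CellTiter-Glo luminescence.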
ClpP mod = qHTS Assay for Activators of ClpP; ATP-dependent Clp protease proteolytic subunit (Bacillus subtilis (strain 168)), P80244; 1.9% of 340,000 active; purified B. subtilis ClpP, FRET peptide cleavage, 20 min; Potency, µM (series often up to 57.5 µM), for inactives: at the top dose activity change, negative = active; active = well fitted falling curve with a large enough effect; inconclusive = small, poorly fitted or top-dose-only effect; inactive = no such curve, though single readings can be large or run the other way; also: potency is read from the fitted curve at half-maximal effect; the source files actives as falling curves though it sought activators and does not explain the sign; nearly all actives have a fitted effect of over 65% in size
Target sequence (P80244 whole entry, looked up): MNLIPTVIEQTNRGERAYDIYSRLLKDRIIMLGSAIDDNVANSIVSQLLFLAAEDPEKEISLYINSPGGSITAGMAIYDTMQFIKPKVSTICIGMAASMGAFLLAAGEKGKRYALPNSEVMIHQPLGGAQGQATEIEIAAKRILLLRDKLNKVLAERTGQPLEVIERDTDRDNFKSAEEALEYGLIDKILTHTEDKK
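ClpP 10 microg/mL final, pH 8 Tris/KCl buffer with BSA, glycerol, Tween-20; compound pinned in; FRET-FV substrate; RT 20 min; Ex320/Em430; ΔFRET vs ADEP 5.8 microM, DMSO, no enzyme.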
D3 ag = agonists of human D3 dopamine receptor; D3R DiscoveRx beta-arrestin cells, luminescence, 90 min; 0.58% of 410,000 active; max activation, %; P35462; in the data active = max activation above about 30%; also: 0% is about no effect
Target sequence (P35462 whole entry, looked up): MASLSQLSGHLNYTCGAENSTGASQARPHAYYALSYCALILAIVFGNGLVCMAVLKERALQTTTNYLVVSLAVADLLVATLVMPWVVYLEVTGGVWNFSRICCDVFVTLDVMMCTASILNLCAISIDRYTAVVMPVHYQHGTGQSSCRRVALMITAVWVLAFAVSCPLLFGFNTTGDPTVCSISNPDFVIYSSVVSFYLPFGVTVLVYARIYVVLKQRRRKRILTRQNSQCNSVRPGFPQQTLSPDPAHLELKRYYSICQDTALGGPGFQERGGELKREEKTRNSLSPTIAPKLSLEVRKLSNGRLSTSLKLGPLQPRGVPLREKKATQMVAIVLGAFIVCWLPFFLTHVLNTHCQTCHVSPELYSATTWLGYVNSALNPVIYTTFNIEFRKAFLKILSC
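Agonist-mode cell screen: cells plated at 1500/well and incubated overnight at 37 °C, then exposed to library compounds for 90 min at 37 °C. Detection reagent was added for 30–60 min at room temperature, and luminescence was read.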
IL-1B inflam inh = inflammasome signaling inhibition, IL-1 beta readout | THP-1 LPS/ATP IL-1B secretion, AlphaLISA, 16 h; hits give low values | activity change, % at 57.5 µM | 4.7% of 360,000 active | AID 743279; in the data active = activity change below about -50%; inconclusive = mostly about -30% to -49%; also: % is scaled to controls: 0 for no effect and ±100 for the full control effect
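Secreted IL-1B measured by AlphaLISA bead assay after 16 h compound exposure of THP-1 cells; compounds (final up to 57.5 uM) added 1 h before LPS (250 ng/mL) and ATP (1.25 mM) stimulation; lower signal means less secretion.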
D3 antag = D3 dopamine receptor (human) antagonism; P35462; D3R cells, DiscoveRx beta-arrestin luminescence, antagonist mode; hits give low values; max response, negative = inhibition, %; 2.5% of 360,000 active; AID 652054; in the data active = max response below about -50%; inconclusive = no clear call, values can overlap the other calls; also: % is scaled to controls: 0 for no effect and ±100 for the full control effect
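Cells expressing the human receptor were seeded at 1500 cells/well, incubated overnight at 37 degrees C in 5% CO2, then exposed to library compounds with dopamine controls for 90 minutes at 37 degrees C before luminescent detection.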
Starred values were filed as active, the others as inactive; [ ] = remark or other dose. Unless noted, calls follow the shape of the dose curve; as a rule, active = well fitted inhibition curve with a large enough effect; inconclusive = small, poorly fitted or top-dose-only effect; inactive = flat fitted curve, though single readings scatter.

Results for CN(C)c1ccc(NC(=O)Nc2ccc3snnc3c2)cc1 ?
TDP1 cell CPT: -0.6%; TDP1 cell noCPT: -15.4%; ClpP mod: -0.3%; D3 ag: -5.7; IL-1B inflam inh: -21.7; D3 antag: inconclusive

How did O=C1Nc2ccccc2C1=Nc1cccc(Cl)c1 do in these assays?
TDP1 cell CPT: -11.5%; TDP1 cell noCPT: -16.9%; ClpP mod: 0.9%; D3 ag: -17.2; IL-1B inflam inh: 0.9; D3 antag: -12.8

How did O=c1c(Cl)c(Cl)cnn1Cc1ccc(F)cc1 do in these assays?
TDP1 cell CPT: -112.4%; TDP1 cell noCPT: 13µM*; ClpP mod: -0.1%; D3 ag: -0.3; IL-1B inflam inh: -98.8*; D3 antag: -9.5

How did CCNC(=S)NN=C1CCC(C(C)(C)C)CC1 (centres undefined) do in these assays?
TDP1 cell CPT: inconclusive; TDP1 cell noCPT: 18.4µM*; ClpP mod: 28.2µM*; D3 ag: -1.7; IL-1B inflam inh: -19.4; D3 antag: -14.8

What do the screens show for `CCOC(=O)c1cc(-c2ccccc2)n(CCC(=O)Nc2ccc(C)cc2Cl)c1C`?
TDP1 cell CPT: inconclusive; TDP1 cell noCPT: inconclusive; ClpP mod: 3.6%; D3 ag: -2.6

What do the screens show for `CCCC(=O)N(c1ccc2oc(C)c(C(C)=O)c2c1)S(=O)(=O)c1ccc(C(=O)O)cc1`?
TDP1 cell CPT: -11.6%; TDP1 cell noCPT: inconclusive; D3 ag: -11.6; IL-1B inflam inh: 8.2; D3 antag: -24.8

What do the screens show for `O=C(c1cc(C(=O)NCCc2ccccc2)c(=O)n(CCc2ccccc2)c1)c1cc(Cl)ccc1O`?
TDP1 cell CPT: inconclusive; TDP1 cell noCPT: 14.6µM*; ClpP mod: 11.7%; D3 ag: 20.6; IL-1B inflam inh: 0.0; D3 antag: 60.9

What do the screens show for `CC(C)(C)OC(=O)N/N=C/c1cc(N=Nc2ccccc2)ccc1O`?
TDP1 cell CPT: inconclusive; TDP1 cell noCPT: inconclusive; ClpP mod: -6.2%; D3 ag: 9.6; IL-1B inflam inh: -10.8; D3 antag: inconclusive

How did Cc1nc(-c2ccc(S(=O)(=O)Nc3ccc(C)c(N(C)C)c3)cc2)co1 do in these assays?
TDP1 cell CPT: 7.31µM*; TDP1 cell noCPT: 18.4µM*; ClpP mod: 0.7%; D3 ag: 5.1

Results for COC(=O)c1ccc(NC(=O)N(c2ccccc2)c2ccccc2)cc1 ?
TDP1 cell CPT: -3.2%; TDP1 cell noCPT: inconclusive; ClpP mod: -0.2%; D3 ag: 1.6; IL-1B inflam inh: -4.4; D3 antag: -2.4

How did C#CCOCCOCCOCCNc1nc(N2CCN(C(=O)[C@H]([C@@H](C)CC)n3cc([C@@H](N)CC(C)C)nn3)CC2)nc(N2CCN(C(=O)[C@H](Cc3cc4ccccc4[nH]3)n3cc([C@@H](N)Cc4ccc(O)cc4)nn3)CC2)n1 do in these assays?
TDP1 cell CPT: inconclusive; TDP1 cell noCPT: inconclusive; ClpP mod: inconclusive; D3 ag: -10.5; IL-1B inflam inh: -56.5*; D3 antag: -16.6

What do the screens show for `COc1cc([N+](=O)[O-])cc(/C=N/NC(=O)Cn2nccc2C)c1O`?
TDP1 cell CPT: inconclusive; TDP1 cell noCPT: inconclusive; ClpP mod: 0.4%; D3 ag: -11.7; IL-1B inflam inh: 0.0; D3 antag: -53.3*

What do the screens show for `Cc1cccc2nc(CNC(=O)CC3C(=O)NCCN3Cc3cccc(F)c3)cn12` (centres undefined)?
TDP1 cell CPT: -1.3%; TDP1 cell noCPT: 7.4%; ClpP mod: inconclusive; D3 ag: -6.7; IL-1B inflam inh: 11.3; D3 antag: 12.9

Results for O=C(Nc1cccc(Cl)c1)NC1(C(=O)NCc2cccs2)CCCCC1 ?
TDP1 cell CPT: 20.6µM*; TDP1 cell noCPT: 25.9µM*; ClpP mod: 0.0%; D3 ag: -22.6; IL-1B inflam inh: -5.4; D3 antag: -25.3

Results for CCCCNC(=O)C1(C)CCN1C(=O)c1ccc2ccccc2n1 (centres undefined) ?
TDP1 cell CPT: inconclusive; TDP1 cell noCPT: -20.7%; ClpP mod: 1.1%; D3 ag: 9.2; IL-1B inflam inh: 57.9; D3 antag: 7.4

What do the screens show for `O=S(=O)(Nc1ccncc1)c1cc(Cl)c(Cl)cc1Cl`?
TDP1 cell CPT: 24.3%; TDP1 cell noCPT: -23.8%; ClpP mod: -0.9%; D3 ag: 6.9; IL-1B inflam inh: 12.5; D3 antag: 2.5

What do the screens show for `c1ccc(CSc2ccc(-c3ccccn3)nn2)nc1`?
TDP1 cell CPT: inconclusive; TDP1 cell noCPT: inconclusive; D3 ag: 2.8; IL-1B inflam inh: 219.1; D3 antag: 4.3

What do the screens show for `CC(C)(C)OC(=O)NCCCCCc1nnc(SCc2cccc(F)c2)o1`?
TDP1 cell CPT: inconclusive; TDP1 cell noCPT: 9.2µM*; ClpP mod: 1.7%; D3 ag: -5.3; IL-1B inflam inh: -9.6; D3 antag: 17.2

How did CC(C)CN(C(=O)Cn1nnc(-c2ccc(Cl)cc2)n1)C1CCS(=O)(=O)C1 (centres undefined) do in these assays?
TDP1 cell CPT: -0.1%; TDP1 cell noCPT: -11.8%; ClpP mod: -1.7%; D3 ag: 1.6; IL-1B inflam inh: 3.5; D3 antag: -3.7

How did Cc1ccc2c(c1)-c1onc(C(=O)N(C)c3cccc(C(F)(F)F)c3)c1CO2 do in these assays?
ClpP mod: -15.5%; D3 ag: -6.1

How did COc1cccc(N2CN(CCc3ccccc3)CNC2=S)c1 do in these assays?
TDP1 cell CPT: 5.7%; TDP1 cell noCPT: inconclusive; D3 ag: 11.2; D3 antag: 6.7

What do the screens show for `CN1CCc2c(sc3nc(SCC(=O)N4CCOCC4)nc(N)c23)C1`?
TDP1 cell CPT: 23.1µM*; TDP1 cell noCPT: 18.4µM*; ClpP mod: inconclusive; D3 ag: -0.6; IL-1B inflam inh: -20.5; D3 antag: -9.3

Results for Clc1ccc(SCc2cn3cccnc3n2)cc1 ?
TDP1 cell CPT: 5.3%; TDP1 cell noCPT: -16.2%; ClpP mod: -0.1%; D3 ag: 7.4; IL-1B inflam inh: -15.4; D3 antag: 8.5

Results for COc1cccc(NC(=O)CC2Nc3cc(C)c(C)cc3NC2=O)c1 (centres undefined) ?
TDP1 cell CPT: inconclusive; TDP1 cell noCPT: inconclusive; ClpP mod: inconclusive; D3 ag: -10.0

Results for CC(C)(C)OC(=O)NCCCCCc1nnc(SCc2c(F)cccc2Cl)o1 ?
TDP1 cell CPT: -24.1%; TDP1 cell noCPT: 20.6µM*; D3 ag: 6.2; IL-1B inflam inh: -0.1; D3 antag: -6.0

Results for COc1cccc(Nc2sc(C(=O)c3ccc(F)cc3)c(N)c2C(=O)NCc2ccc(Cl)cc2)c1 ?
TDP1 cell CPT: -95.4%; TDP1 cell noCPT: 20.6µM*; ClpP mod: 0.0%; D3 ag: 4.1
